# Shown is part of a subset that was picked to be rich in hits.
# Tg IFNy HTS = blocks Toxoplasma gondii growth in the presence of IFN-gamma. Toxoplasma gondii growth in IFN-gamma-treated host cells; hits give low values. activity change, negative = inhibition, % (no concentration beside the values). 3.8% of 69,000 active; in the data active = activity change below about -70%, passing the limit was not always enough;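 note: host cells are HeLa cells infected with Toxoplasma gondii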
# Hits are given with their value; 0 = inactive.
SMILES,Tg IFNy HTS
Cc1ccc(NC(=O)CC(=O)N2CCCC3(CCNC3)C2)c(C)c1 (stereo not drawn),0
O=C(CCc1ccc(-c2ccccc2)o1)N1CCn2c(CO)nnc2C1,0
Cc1ccc(-c2nc(Cn3nnc(C(=O)Nc4cc(C)cc(C)c4)c3C)c(C)o2)cc1,0
O=C(COc1ccccc1)N1CCC2(CC1)Nc1cc(F)ccc1-n1cccc12,0
C[C@@H]1CN([C@@H](C)CO)C(=O)c2cccc(NC(=O)Nc3ccc(F)cc3)c2O[C@@H]1CN(C)S(=O)(=O)c1ccc(Cl)cc1,0
COc1ccccc1NS(=O)(=O)c1ccc2[nH]c(=O)ccc2c1,0
CC1CN(CCCn2c3ccccc3c3ccccc32)CC(C)N1 (stereo not drawn),0
NC(=O)c1cc(-c2ccccc2)sc1NC(=O)c1cccs1,-83
O=C(Cc1cccs1)N1CCC2(CC1)Nc1ccc(Cl)cc1-n1cccc12,0
C=C1SC(=Nc2cccc(OC)c2)N(C(=O)C(c2ccccc2)C2CCCC2)C1(C)C (stereo not drawn),-90
Cc1ccc(C(=O)N2CCC3(CCCN3c3ncccn3)CC2)cc1,0
O=S(=O)(c1ccccc1)N1CCN(CC(O)COc2ccc3ccccc3c2)CC1 (stereo not drawn),-83
O=C(NCc1ccc(Cl)cc1)c1nc(Nc2ccc(F)cc2)c2ccccc2n1,0
O=C(NC1CCC(n2cnnc2)CC1)c1ccc(-c2ccccc2)[nH]1 (stereo not drawn),0
CN(C)c1nc2c(c(=O)[nH]1)CCN(C(=O)c1ccccc1-n1cccn1)C2,0
COc1nccnc1-c1ccc2c(c1)OCO2,0
c1cnc(N2CCC3(COCc4cnc(NCC5CC5)nc43)C2)nc1 (stereo not drawn),0
COc1cccc(CNC(=O)c2cc3c(s2)CCN3C(=O)c2ccccc2)c1,-100
COc1ccc(F)c(-c2nc(COc3ccccc3C(N)=O)c(C)o2)c1,0
CCOc1ccccc1NC(=O)N1CCc2nc(N3CCOCC3)[nH]c(=O)c2C1,0
COCCN1C(=O)CCC12CCN(C(=O)COC)CC2,0
Nc1cc(-c2ccc(Cl)cc2)nc(N)n1,0
Cc1ccsc1C(=O)Nc1ccc(-c2nc(-c3ccccc3)co2)cc1,0
Cn1ccnc1CN1CCN(Cc2cc3n(n2)CCNC3)CC1,0
Cc1ccc(SCc2ccccc2C(=O)Nc2cc(Cl)ccc2O)cc1,-75
SMILES,Tg IFNy HTS
CC(COc1ccccc1)NC1CCN(S(=O)(=O)c2ccccc2)CC1 (stereo not drawn),0
CCOc1ccc(S(=O)(=O)Nc2ccc3c(c2)CCC(=O)N3CC(C)C)cc1,0
O=C(NCCc1csc(-c2ccccc2)n1)c1ccc(F)c(F)c1,0
Cc1ccc(/C=N/NC(=O)c2ccccc2Oc2ccccc2)o1,0
Cc1cccc(Nc2ccc(C3CCCN3C(=O)CCc3nc4ccccc4s3)nc2)n1 (stereo not drawn),0
CCOc1ccccc1-c1ccccc1NC(=O)c1ccc(-n2nc(C)cc2C)cc1,-101
CNC(=O)C1Cn2ccnc2C2(CCN(Cc3ccc(C)s3)CC2)O1 (stereo not drawn),0
CCN1c2cc(C)ccc2-n2cccc2C12CCN(S(=O)(=O)c1cc(OC)ccc1OC)CC2,-103
O=c1c(O)cccc2cc(O)c(O)c(O)c12,0
COCCN1C(=O)CCc2cc(NC(=O)C3CC3)ccc21,0
O=C(Nc1cc(Cl)ccc1O)c1ccccc1CN1CCOCC1,0
Cc1ccsc1CN(C)c1nc(-c2cccnc2)nc2c1cnn2C,-73.7
COc1ccc(S(=O)(=O)N(C)C[C@@H]2OCCCC[C@H](C)Oc3ccc(NC(=O)Cc4ccccc4)cc3C(=O)N([C@H](C)CO)C[C@H]2C)cc1,0
C[C@@H](NCCc1ccc(O)cc1)[C@@H](O)c1ccc(O)cc1,0
Cc1cc(C)c(C2CC(=O)Nc3[nH]ncc32)cc1Cn1cncn1 (stereo not drawn),0
O=C(OOC(=O)c1ccccc1)c1ccccc1,0
O=C(c1cccc(F)c1)N1C[C@@H]2CCN(CCN3CCCC3)C[C@H]2C1,0
COCC(=O)N1CC[C@@H]2OCC[C@@]2(c2nc(C)no2)C1,0
Cc1cc(=O)oc2c(CN(C)C)c(O)ccc12,0
Cc1nc(-c2ccc(Cl)cc2)sc1CCNC(=O)COc1ccccc1,0
Cc1ccccc1CNC(=O)c1cc2cc(S(=O)(=O)N(C)C)ccc2n1Cc1ccncc1,0
COc1cc(NC(=O)N2CCc3nc(-c4ccc(C)cc4)sc3C2)cc(OC)c1,0
CNC(=O)[C@H]1C[C@@H]2CN(Cc3ccoc3)C[C@@H]2N1C,0
COc1cc2ncn(-c3cc(OCc4ccccc4C(F)(F)F)c(C(N)=O)s3)c2cc1OC,-88
CN1C(=O)c2cc(NC(=O)Cc3cccs3)ccc2OC[C@H]2O[C@H](CC(=O)NCc3ccc(-c4ccccc4)cc3)CC[C@@H]21,-84.9
